According to PubChem BioAssay (Tox21):
A number with no mark means an inactive call. Results filed as inconclusive are left out. Where a call stands in place of a potency, no number is given. Calls of active or inactive are those of the source. Unless noted, the call rests on the fitted dose curve.

Columns and labels:
[1] = Nuclear factor erythroid 2-related factor 2/antioxidant responsive element (Nrf2/ARE) small molecule agonists: qHTS cell viability counter screen in human keratinocytes (AID 1919968; active means well fitted curve in the direction sought with a large enough effect in the repeat runs; an effect the other way counts as inactive or inconclusive; further: nearly all actives have a fitted effect of over 55% in size)
Summary of the method: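 Measured as CellTiter-Fluor fluorescence, this readout tracks cytotoxicity in the same wells as the ARE-luciferase screen. HaCaT reporter cells (1,500/well) received compounds after a 5 h pre-incubation and were exposed for 23 h.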

[2] = Nuclear factor erythroid 2-related factor 2/antioxidant responsive element (Nrf2/ARE) small molecule agonists: luciferase reporter gene qHTS assay in human keratinocytes (AID 1919969); further: nearly all actives have a fitted effect of over 35% in size
[3] = target: Gonadotropin-releasing hormone receptor (Homo sapiens) (UniProt P30968); assay: Human gonadotropin-releasing hormone receptor (GnRHR) small molecule agonists, calcium flux assay in GnRHR-HEK293 cells (AID 1920063); further: nearly all actives have a fitted effect of over 35% in size
Summary of the method: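 Fluorescence kinetics (480 nm excitation, 540 nm emission; 3 min, 1 s steps) report calcium mobilisation in human GnRHR-HEK293 cells in agonist mode. Dye incubation: 1 h, 37 C.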

[4] = target: KiSS-1 receptor (Homo sapiens) (UniProt Q969F8); assay: Human kisspeptin (KISS1R) small molecule agonists, calcium flux assay in KISS1R-HEK293 cells (AID 1920064; active means well fitted curve in the direction sought with a large enough effect in the repeat runs; an effect the other way counts as inactive or inconclusive)
Summary of the method: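 Measures KISS1R agonism through calcium-sensitive dye fluorescence in stably transfected HEK293 cells, read for 3 min after pin-tool compound delivery; 15-point titrations in triplicate.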

[5] = G protein-coupled receptor (GPCR) small molecule agonists, calcium flux assay: HEK293 wild type cell line counter screen (AID 1920065)
Summary of the method: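 Readout: fluorescence at 480 nm excitation/540 nm emission, sampled at 1 s intervals for 3 min. Cells had been cultured 18 h, then dye-loaded 1 h at 37 C before compound or ATP addition.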

[6] = p53 small molecule agonists, cell-based qHTS assay with human liver microsomes (AID 1963577);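 further: p53 response element beta-lactamase reporter cells with liver microsomes plus NADPH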
Summary of the method: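 With metabolic activation: human liver microsomes (0.5 mg/mL final) plus NADPH (0.5 mg/mL final) added alongside compounds to p53RE-bla cells; 16 h 37 C exposure; beta-lactamase read by LiveBLAzer fluorescence.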

[7] = p53 small molecule agonists, cell-based qHTS assay with rat liver microsomes (AID 1963578)
Summary of the method: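 Metabolic activation by rat liver microsomes and NADPH, each 0.5 mg/mL final, added right after compounds to p53RE-bla reporter cells (4,000/well, plated 5 h earlier). 16 h at 37 C, then LiveBLAzer substrate for 2 h at room temperature in the dark; fluorescence read-out.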

[8] = p53 small molecule agonists, cell-based qHTS assay: qHTS cell viability counter screen (AID 1963581); further: nearly all actives have a fitted effect of over 45% in size
Summary of the method: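 In the same plates used for the p53 bla reporter, HCT-116 cells given compounds for 16 h at 37 C received CellTiter-Glo; luminescence was recorded 30 min later at room temperature.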

[9] = p53 small molecule agonists, cell-based qHTS assay (AID 1963582; active means well fitted activation curve with a large enough effect in the signal ratio in the repeat runs, not every such curve was filed as active; the % refers to the signal ratio)
Summary of the method: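 Compounds are pin-transferred in DMSO onto p53RE-bla cells and incubated 16 h at 37 C. The B/G FRET beta-lactamase substrate is then applied for 2 h at RT and fluorescence recorded.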

[10] = target: 5-hydroxytryptamine receptor 2A (Homo sapiens) (UniProt P28223); assay: 5-hydroxytryptamine receptor 2A (HTR2A) small molecule antagonists, cell-based qHTS assay (AID 1963586); further: nearly all actives have a fitted effect of over 45% in size; further: potency means the concentration at half of the fitted maximal effect
Summary of the method: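 Antagonist-mode intracellular calcium assay: DOI (4 nM) added after 5 min compound pre-incubation at room temperature to dye-loaded HTR2A-CHO cells. Fluorescence followed for 3 min, sampled every second.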

[11] = target: 5-hydroxytryptamine receptor 2A (Homo sapiens) (UniProt P28223); assay: 5-hydroxytryptamine receptor 2A (HTR2A) small molecule agonists, cell-based qHTS assay (AID 1963587); further: nearly all actives have a fitted effect of over 30% in size; further: potency means the concentration at half of the fitted maximal effect
Summary of the method: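 HTR2A-CHO cells, plated 18 h at 37 C/5% CO2, dye-loaded 1 h at 37 C; compounds in DMSO added by pin tool (agonist mode). Intracellular calcium flux read as kinetic fluorescence on FDSS over 2 min at 1 s intervals.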

[12] = target: Muscarinic acetylcholine receptor M1 (Homo sapiens) (UniProt P11229); assay: Cholinergic receptor muscarinic 1 (CHRM1) small molecule agonists, cell-based qHTS assay (AID 1963589); further: nearly all actives have a fitted effect of over 35% in size
Summary of the method: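 Each compound was tested at 15 concentrations across three independent runs on dye-loaded CHO cells stably expressing human CHRM1, reading intracellular calcium fluorescence kinetically at 1 sec intervals.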

[13] = cAMP Responsive Elements (CRE) small molecule agonists, cell-based qHTS assay (AID 1963590)
Summary of the method: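 Cell line: CRE-bla HEK 293T; medium DMEM/10% dialyzed FBS/0.1 mM NEAA/1 mM pyruvate/25 mM HEPES; 3 h compound exposure; beta-lactamase FRET readout after 2 h substrate loading at RT.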

[14] = cAMP Responsive Elements (CRE) small molecule antagonists, cell-based qHTS assay (AID 1963591; active means well fitted inhibition curve with a large enough effect in the signal ratio in the repeat runs, not every such curve was filed as active; the % refers to the signal ratio)
Summary of the method: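 Inhibition of NKH477-driven (0.25 uM final) CRE-beta-lactamase signal in HEK293T cells, 3 h compound exposure at 37 °C, detected by FRET substrate fluorescence.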

[15] = target: Beta-2 adrenergic receptor (Homo sapiens) (UniProt P07550); assay: Adrenergic beta2 receptor (ADRB2) small molecule antagonists, cell-based qHTS assay (AID 1963592); further: series mostly up to about 92 µM; nearly all actives have a fitted effect of over 50% in size
Summary of the method: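 Cells (CHO, stable ADRB2 overexpression) incubated 18-20hr at 37C; compounds added from DMSO; agonist mix (1nM isoproterenol, 100uM IBMX, 25uM Ro-20-1724) added; 0.5hr RT; d2-cAMP and anti-cAMP-cryptate added; 1hr RT; 665/615 nm read.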

[16] = target: D(2) dopamine receptor (Homo sapiens) (UniProt P14416); assay: Dopamine D2 receptor (DRD2) small molecule agonists, cell-based qHTS assay (AID 1963594); further: nearly all actives have a fitted effect of over 35% in size; further: potency means the concentration at half of the fitted maximal effect
Summary of the method: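 HEK293 cells stably expressing DRD2 were cultured 24 h at 37 C, then given Ro20-1724 (0.1 mM final) and compounds for 10 min at room temperature. NKH477 (200nM) was then added for 30 min. cAMP was read by HTRF.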

[17] = target: D(2) dopamine receptor (Homo sapiens) (UniProt P14416); assay: Dopamine D2 receptor (DRD2) small molecule antagonists, cell-based qHTS assay (AID 1963595; active means well fitted inhibition curve with a large enough effect in the signal ratio in the repeat runs, with a control signal flat; the % refers to the signal ratio)
Summary of the method: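 DRD2-HEK293; 0.1 mM Ro20-1724; cpd 10 min RT; NKH477 200 nM + quinpirole 12 nM, 30 min RT; HTRF cAMP (cAMP-d2/anti-cAMP cryptate), 665/620 nm ratio after 1 h.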

[18] = p53 small molecule agonists, cell-based qHTS assay with rat liver microsomes: qHTS cell viability counter screen (AID 1963580); further: nearly all actives have a fitted effect of over 45% in size
Summary of the method: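 p53RE-bla HCT-116 cells (4,000/well) rested 5 h at 37 C, then given Tox21 compounds in DMSO with rat liver microsomes (0.5 mg/mL final) plus NADPH (0.5 mg/mL final) for 16 h at 37 C. Viability read by CellTiter-Glo luminescence after 30 min at room temperature.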

[19] = target: Muscarinic acetylcholine receptor M1 (Homo sapiens) (UniProt P11229); assay: Cholinergic receptor muscarinic 1 (CHRM1) small molecule antagonists, cell-based qHTS assay (AID 1963588); further: nearly all actives have a fitted effect of over 40% in size
Summary of the method: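 CHRM1-CHO calcium-flux assay, antagonist mode. Cells were seeded 18 h, dye-loaded 1 h at 37 C and given compound for 5 min at RT, then acetylcholine was added at 50nM. FDSS fluorescence was read 3 min; 15 concentrations, three runs.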

Chain of Muscarinic acetylcholine receptor M1 (Homo sapiens) (P11229 whole entry, looked up): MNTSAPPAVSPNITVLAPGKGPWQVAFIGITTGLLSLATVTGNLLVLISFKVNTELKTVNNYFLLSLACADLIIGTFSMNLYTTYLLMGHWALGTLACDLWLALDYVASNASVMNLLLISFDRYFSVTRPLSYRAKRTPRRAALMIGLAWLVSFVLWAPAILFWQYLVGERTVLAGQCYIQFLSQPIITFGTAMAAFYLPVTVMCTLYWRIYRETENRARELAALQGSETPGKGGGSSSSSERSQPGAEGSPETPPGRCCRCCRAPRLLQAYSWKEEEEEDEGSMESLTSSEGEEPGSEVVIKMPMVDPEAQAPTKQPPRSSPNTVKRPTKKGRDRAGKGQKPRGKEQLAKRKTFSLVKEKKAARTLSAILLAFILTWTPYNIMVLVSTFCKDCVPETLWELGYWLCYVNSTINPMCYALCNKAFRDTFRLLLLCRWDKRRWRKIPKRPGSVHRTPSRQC
Chain of KiSS-1 receptor (Homo sapiens) (Q969F8 whole entry, looked up): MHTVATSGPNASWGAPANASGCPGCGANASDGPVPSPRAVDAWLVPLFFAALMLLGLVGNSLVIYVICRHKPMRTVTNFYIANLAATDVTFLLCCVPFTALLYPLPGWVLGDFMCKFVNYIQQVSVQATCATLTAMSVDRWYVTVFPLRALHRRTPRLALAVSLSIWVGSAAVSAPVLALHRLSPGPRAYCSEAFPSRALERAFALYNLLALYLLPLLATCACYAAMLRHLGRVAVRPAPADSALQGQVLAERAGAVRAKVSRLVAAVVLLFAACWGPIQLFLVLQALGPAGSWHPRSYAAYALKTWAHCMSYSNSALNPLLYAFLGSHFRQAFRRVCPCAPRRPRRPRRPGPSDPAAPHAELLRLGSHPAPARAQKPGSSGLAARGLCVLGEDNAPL
Chain of 5-hydroxytryptamine receptor 2A (Homo sapiens) (P28223 whole entry, looked up): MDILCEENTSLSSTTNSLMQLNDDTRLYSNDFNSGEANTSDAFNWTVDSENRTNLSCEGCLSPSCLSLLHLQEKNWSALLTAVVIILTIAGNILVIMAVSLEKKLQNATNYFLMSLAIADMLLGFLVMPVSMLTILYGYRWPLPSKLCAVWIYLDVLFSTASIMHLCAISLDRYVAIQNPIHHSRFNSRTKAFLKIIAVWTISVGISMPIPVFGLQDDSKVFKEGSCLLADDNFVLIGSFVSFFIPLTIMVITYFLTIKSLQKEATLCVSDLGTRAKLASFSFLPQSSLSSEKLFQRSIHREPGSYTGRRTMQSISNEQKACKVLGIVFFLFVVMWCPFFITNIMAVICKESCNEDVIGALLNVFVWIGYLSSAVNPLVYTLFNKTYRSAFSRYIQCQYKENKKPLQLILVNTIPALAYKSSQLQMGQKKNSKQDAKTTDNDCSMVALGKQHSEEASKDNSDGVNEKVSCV
Chain of Gonadotropin-releasing hormone receptor (Homo sapiens) (P30968 whole entry, looked up): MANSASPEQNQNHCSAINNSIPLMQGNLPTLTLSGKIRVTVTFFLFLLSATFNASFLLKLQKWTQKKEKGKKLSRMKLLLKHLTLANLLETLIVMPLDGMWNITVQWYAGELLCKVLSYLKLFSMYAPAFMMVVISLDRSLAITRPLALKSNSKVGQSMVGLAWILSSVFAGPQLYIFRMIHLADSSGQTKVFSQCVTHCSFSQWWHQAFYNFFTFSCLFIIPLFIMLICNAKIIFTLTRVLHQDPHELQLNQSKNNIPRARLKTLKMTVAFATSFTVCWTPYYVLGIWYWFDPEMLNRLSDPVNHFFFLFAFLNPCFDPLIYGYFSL
Chain of D(2) dopamine receptor (Homo sapiens) (P14416 whole entry, looked up): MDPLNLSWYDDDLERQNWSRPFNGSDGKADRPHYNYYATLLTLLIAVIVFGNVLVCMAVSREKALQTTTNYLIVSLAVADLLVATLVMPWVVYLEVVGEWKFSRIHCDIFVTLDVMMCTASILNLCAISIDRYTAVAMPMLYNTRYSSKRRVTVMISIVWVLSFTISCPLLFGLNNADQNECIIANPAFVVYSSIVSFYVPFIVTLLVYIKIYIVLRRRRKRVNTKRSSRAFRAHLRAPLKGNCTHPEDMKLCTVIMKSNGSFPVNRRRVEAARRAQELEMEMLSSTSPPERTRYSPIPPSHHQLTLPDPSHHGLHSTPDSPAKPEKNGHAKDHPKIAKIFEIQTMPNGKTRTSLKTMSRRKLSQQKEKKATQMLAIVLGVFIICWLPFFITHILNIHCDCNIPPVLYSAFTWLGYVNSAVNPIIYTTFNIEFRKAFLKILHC
Chain of Beta-2 adrenergic receptor (Homo sapiens) (P07550 whole entry, looked up): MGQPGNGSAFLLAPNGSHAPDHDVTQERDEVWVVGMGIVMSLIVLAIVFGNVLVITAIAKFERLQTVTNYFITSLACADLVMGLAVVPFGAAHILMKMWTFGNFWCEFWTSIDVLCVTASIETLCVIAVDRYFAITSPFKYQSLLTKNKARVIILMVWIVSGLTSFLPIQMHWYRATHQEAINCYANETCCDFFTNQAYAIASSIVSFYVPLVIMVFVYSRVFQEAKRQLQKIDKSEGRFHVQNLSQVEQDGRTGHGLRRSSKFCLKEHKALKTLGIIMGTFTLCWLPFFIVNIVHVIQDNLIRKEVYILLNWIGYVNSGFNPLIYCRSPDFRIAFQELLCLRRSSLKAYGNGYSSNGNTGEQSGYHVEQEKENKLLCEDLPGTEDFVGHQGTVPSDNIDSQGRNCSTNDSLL

CC[N+](CC)(CCNC(=O)C(=O)NCC[N+](CC)(CC)Cc1ccccc1Cl)Cc1ccccc1Cl
Potency [1]: inactive | Potency [2]: inactive | Potency [3]: inactive | outcome [4]: inactive | outcome [5]: inactive | Potency [6]: inactive | Potency [7]: inactive | Potency [8]: inactive | Potency [9]: inactive | Potency [10]: inactive | Potency [11]: inactive | Potency [12]: inactive | Potency [13]: inactive | Potency [14]: inactive | Potency [15]: inactive | Potency [16]: inactive | Potency [17]: inactive

COc1ccc2c(c1)C(=O)N(CCc1ccc(S(=O)(=O)NC(=O)NC3CCCCC3)cc1)C(=O)C2(C)C
Potency [1]: inactive | Potency [2]: inactive | Potency [3]: inactive | outcome [4]: inactive | outcome [5]: inactive | Potency [6]: inactive | Potency [7]: inactive | Potency [18]: inactive | Potency [11]: inactive | Potency [19]: inactive | Potency [12]: inactive | Potency [16]: inactive | Potency [17]: inactive

Nc1c(CC(=O)O)cccc1C(=O)c1ccc(Br)cc1
Potency [1]: inactive | Potency [2]: inactive | Potency [3]: inactive | outcome [4]: inactive | outcome [5]: inactive | Potency [6]: inactive | Potency [7]: inactive | Potency [18]: inactive | Potency [15]: inactive | Potency [16]: inactive | Potency [17]: inactive

C=CCN1CCc2nc(N)sc2CC1
Potency [1]: inactive | Potency [2]: inactive | Potency [3]: inactive | outcome [4]: inactive | outcome [5]: inactive | Potency [6]: inactive | Potency [7]: inactive | Potency [18]: inactive | Potency [9]: inactive | Potency [10]: 4.1 µM (active) | Potency [11]: 6.01 µM (active) | Potency [19]: inactive | Potency [12]: inactive | Potency [13]: inactive | Potency [14]: inactive | Potency [15]: inactive | Potency [16]: 0.119 µM (active) | Potency [17]: inactive

Cc1nc2n(c(=O)c1CCN1CCC(c3noc4cc(F)ccc34)CC1)CCCC2
Potency [1]: inactive | Potency [2]: inactive | Potency [3]: inactive | outcome [4]: inactive | outcome [5]: inactive | Potency [6]: inactive | Potency [7]: inactive | Potency [18]: inactive | Potency [9]: inactive | Potency [13]: inactive | Potency [14]: inactive | Potency [16]: inactive

CC/C(=C\C(=N/O)C(N)=O)C(C)[N+](=O)[O-] (configuration not stated)
Potency [1]: inactive | Potency [2]: inactive | Potency [3]: inactive | outcome [4]: inactive | outcome [5]: inactive | Potency [6]: inactive | Potency [7]: inactive | Potency [18]: inactive | Potency [9]: inactive | Potency [10]: inactive | Potency [11]: inactive | Potency [19]: inactive | Potency [12]: inactive | Potency [14]: inactive | Potency [15]: inactive | Potency [16]: inactive | Potency [17]: inactive

Cc1c(Cn2ccnc2)c2ccccc2n1CCC(=O)O
Potency [1]: inactive | Potency [2]: inactive | Potency [3]: inactive | outcome [4]: inactive | outcome [5]: inactive | Potency [6]: inactive | Potency [7]: inactive | Potency [18]: inactive | Potency [9]: inactive | Potency [10]: inactive | Potency [11]: inactive | Potency [19]: inactive | Potency [12]: inactive | Potency [13]: inactive | Potency [15]: inactive | Potency [16]: inactive | Potency [17]: inactive

O=c1[nH]cccc1O
Potency [1]: inactive | Potency [2]: inactive | Potency [3]: inactive | outcome [4]: inactive | outcome [5]: inactive | Potency [6]: inactive | Potency [7]: inactive | Potency [18]: inactive | Potency [9]: inactive | Potency [10]: inactive | Potency [11]: inactive | Potency [19]: inactive | Potency [12]: inactive | Potency [13]: inactive | Potency [14]: inactive | Potency [15]: inactive | Potency [17]: inactive
